A selection: hits, their analogues and other compounds. The true share with any hit is near 8.5%.
FBPA coupling cs = coupling enzyme interference in Giardia aldolase counter-screen | coupling enzyme system counterscreen, AmpLite Red fluorescence | activity change, negative = inhibition, % at 58.2 µM, hits read low | actives 0.67% (n = 290,000) | AID 2472; in the data active = activity change below about -30%
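Counterscreen of the coupled detection system alone, without aldolase: glyceraldehyde-3-phosphate coupling enzymes plus AmpLite Red readout. Compounds at 57.5 uM final, 10 min RT preincubation, 20 min RT reaction, fluorescence 525/598 nm.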
Sfp PPTase inh = blocks B. subtilis Sfp PPTase activity; Potency, µM, inactives show largest response in the series, negative = inhibition, hits mostly inhibitors; Q9F4F7; actives 3.5% (n = 310,000); AID 1490; Biochemical Sfp PPTase activity, qHTS; active = well fitted curve in the direction sought with a large enough effect; inconclusive = small, poorly fitted or top-dose-only effect, or another doubt; inactive = no such curve, though single readings can be large; an effect the other way counts as inactive or inconclusive;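 note: the enzyme is Sfp with the accession as filed and its product quenches rhodamine fluorescence; potency is the fitted concentration of half-maximal effect; 0% = enzyme reaction without inhibitor and -100% = no enzyme wells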
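With Hepes-Na pH 7.6 buffer containing 10 mM MgCl2, Sfp (15 nM) modified BHQ-2-YbbR (12.5 uM) using rhodamine-CoA (5 uM). Two reads 30 minutes apart at 525/598 nm yielded each well's rate.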
RGS12 GoLoco inh = inhibitors of human Gai1-RGS12 GoLoco interaction (red fluorophore) | Gai1:RGS12 GoLoco peptide FP, rhodamine, 10 min | P63096 | Potency, µM (highest dose often 61.6 µM), without a hit: at the highest dose activity, negative = inhibition, most hits filed as inhibitors | actives 0.44% (n = 230,000); active = well fitted inhibition curve with a large enough effect, not every such curve was filed as active; inactive = no such curve, though single readings can be large or run the other way; note: potency is the fitted concentration of half-maximal effect; nearly all actives have a fitted effect of over 30% in size
ALDH1A1 inh = blocks purified human ALDH1A1 activity | P00352 | Purified ALDH1A1, NADH fluorescence, propionaldehyde substrate | AID 1030 | actives 7.3% (n = 220,000) | Potency, µM (titrated, usually from 75.3 µM), for inactives: at the highest dose activity, negative = inhibition, most hits filed as inhibitors;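 note: potency is the fitted concentration of half-maximal effect; plate controls were no enzyme wells and a reference inhibitor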
KDM4E inh = JMJD2E (human) inhibition; B2RXH2; JMJD2E catalytic domain, FDH-coupled NADH fluorescence (FDH is formaldehyde dehydrogenase); Potency, µM (top dose mostly 57.1 µM), without a hit: top-dose activity change, negative = inhibition, hits mostly inhibitors; actives 1.6% (n = 230,000); AID 2147;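 note: potency is the fitted concentration of half-maximal effect; 0% = wells with enzyme and -100% = buffer wells without enzyme; nearly all actives have a fitted effect of over 50% in size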
Target sequence (B2RXH2 1-337 limits assumed): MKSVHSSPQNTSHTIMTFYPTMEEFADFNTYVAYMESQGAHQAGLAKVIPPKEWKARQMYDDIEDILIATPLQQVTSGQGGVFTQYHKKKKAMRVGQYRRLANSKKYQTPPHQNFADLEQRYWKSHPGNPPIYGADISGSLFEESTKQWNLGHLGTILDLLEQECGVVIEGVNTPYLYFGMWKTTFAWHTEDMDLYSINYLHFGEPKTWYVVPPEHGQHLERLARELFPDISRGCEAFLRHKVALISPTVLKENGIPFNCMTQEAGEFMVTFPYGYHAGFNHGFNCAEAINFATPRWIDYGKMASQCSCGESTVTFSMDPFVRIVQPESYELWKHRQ
NPSR antagonist = neuropeptide S receptor (human) antagonism, cAMP | Potency, µM (series often up to 38.3 µM), for the others: at the top dose activity change, negative = inhibition, hits mostly inhibitors | actives 1% (n = 220,000) | CHO-NPSR cells, cAMP TR-FRET, antagonist mode | Q6W5P4; active = well fitted curve in the direction sought with a large enough effect; inconclusive = small, poorly fitted or top-dose-only effect, or another doubt; inactive = no such curve, though single readings can be large; an effect the other way counts as inactive or inconclusive; note: potency is the fitted concentration of half-maximal effect; nearly all actives have a fitted effect of over 50% in size
Target sequence (Q6W5P4 whole entry, looked up): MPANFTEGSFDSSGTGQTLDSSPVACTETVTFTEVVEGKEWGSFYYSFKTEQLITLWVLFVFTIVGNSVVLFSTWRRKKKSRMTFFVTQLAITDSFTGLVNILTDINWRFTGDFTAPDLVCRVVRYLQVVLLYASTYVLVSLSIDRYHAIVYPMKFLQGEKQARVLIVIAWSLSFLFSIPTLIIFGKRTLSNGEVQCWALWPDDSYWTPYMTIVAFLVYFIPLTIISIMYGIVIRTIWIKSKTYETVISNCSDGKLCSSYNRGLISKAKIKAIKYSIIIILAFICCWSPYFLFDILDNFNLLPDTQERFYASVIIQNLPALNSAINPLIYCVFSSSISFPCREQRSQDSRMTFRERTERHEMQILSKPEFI
* hit, by the source's call; u = inconclusive; x = no result given; [ ] = remark or other dose. Unless noted, calls come from the whole dose curve; as a rule, active = well fitted inhibition curve with a large enough effect (not every such curve was filed as active); inconclusive = small, poorly fitted or top-dose-only effect, or another doubt; inactive = no such curve, though single readings can be large or run the other way. Unless noted, % is set by controls: 0 for no effect and ±100 for the full control effect.

SMILES | FBPA coupling cs | Sfp PPTase inh | RGS12 GoLoco inh | ALDH1A1 inh | KDM4E inh | NPSR antagonist
O=C(O)c1ccc(COc2ccc3ccccc3c2/C=C2/NC(=O)N(Cc3ccc(F)cc3)C2=O)cc1 | -14 | 71µM* | 32% | -2% | u | -45%
COc1cc(NC(=S)NCCCN2CCOCC2)c(OC)cc1Cl | 3 | 13% | 3% | 12% | 9% | 12%
C#CCOC(=O)c1cc(Cl)c(=O)n(Cc2ccc(Cl)cc2Cl)c1 | 6 | -6% | x | x | x | x
COCCNc1cnn(-c2ccccc2)c(=O)c1Cl | 0 | 9% | x | x | x | x
S=c1nc(C2CCCCC2)[nH][nH]1 | 1 | 56µM* | 1% | u | u | -9%[46.1 µM]
CCCCS(=O)(=O)/C=C\C=C/S(=O)(=O)CCCC | 0 | 11µM* | -14% | 4µM* | -7% | 5µM*
C/C(=N\Nc1cc(C)nc(-c2ccccc2)n1)c1cccc([N+](=O)[O-])c1 | -1 | 13% | -20% | 13µM* | -6% | 54%
COc1ccc2c(/C=C/c3cc[n+](C)cc3)c[nH]c2c1 | -17 | 5% | x | x | x | x
Cn1c2ccccc2c2cc(C(=O)N3CCOCC3)sc21 | 0 | 45µM* | -14% | u | u | -5%[46.1 µM]
CCOC(=O)c1cc(NC(=O)COC)ccc1O | -1 | -16% | -4% | -4% | 0% | -11%
Cc1ccc(S(=O)(=O)CC#CCOC(=O)c2ccc([N+](=O)[O-])cc2)cc1 | 1 | 50µM* | -19% | 1.1µM* | 2% | -11%[46.1 µM]
Cc1ccc(NC(=S)N(CCN(C)C)Cc2cccs2)c(C)c1 | -1 | 32µM* | 10% | -6% | 3% | -6%
COc1ccc(S(=O)(=O)N(C)c2ccc(C(=O)N3CCCCC3)cc2)cc1OC | 0 | 11% | 5% | x | 0% | -8%
CCOC(=O)c1ccc2c(c1)nc(SCC(=O)c1ccco1)n2CC | -5 | 50µM* | 16% | u | 0% | -32%[46.1 µM]
COc1ccc(C(=O)CC(=O)c2ccc(OC)cc2)cc1 | -1 | 12% | x | x | x | x
CC1(C)CC(=O)c2sc(NC(=O)C(C)(C)C)nc2C1 | 0 | 4% | 0% | u | -13% | 17%
C=C1C=CS(=O)(=O)N(Cc2ccccc2)C1 | 5 | 4% | x | x | x | x
O=C1C2C3C=CC(C3=C3CCCCC3)C2C(=O)N1c1ccccc1 (configuration not stated) | 3 | u | -17% | 10µM* | 6% | -16%[46.1 µM]
COc1ccc(OC)c2c1cc(C(=O)N[C@@H](Cc1ccccc1)C(=O)O)n2C | -4 | -1% | x | x | x | x
Cc1ccc(C)c(S(=O)(=O)Nc2cc(SCC(=O)O)c(O)c3ccccc23)c1 | -53* | 3.5µM* | 0% | 25µM* | 12% | 22%
CC[C@@H](C)[C@H](CNC)NC[C@@H](Cc1cccc2ccccc12)NCCc1cccc(C(F)(F)F)c1 | -6 | 79µM* | x | x | x | x
Cc1cccc(C(=O)NC2CC3CCCC(C2)N3C(=O)Nc2ccccc2)c1 (configuration not stated) | -3 | 7% | x | x | x | x
COc1ccc(CNC(=O)CNC(c2ccccc2)c2ccccc2)cc1OC | 1 | 18% | x | x | x | x
CN(C)C(CNC(=O)c1c(F)cccc1Cl)c1ccco1 (configuration not stated) | 0 | 15% | x | x | x | x
Cc1ccc(C2CC(c3cccs3)=NN2C(=O)CSC2=NN3CCCC(=O)N=C3S2)cc1 (configuration not stated) | 0 | -8% | 6% | 28µM* | u | -5%[46.1 µM]
SMILES | FBPA coupling cs | Sfp PPTase inh | RGS12 GoLoco inh | ALDH1A1 inh | KDM4E inh | NPSR antagonist
CCCN=Cc1ccc(O)cc1 | 0 | 12% | 8% | 8.9µM* | 7% | 8%
COC(=O)CC1C(=O)NCCN1C(=O)CSc1nc2ccccc2s1 (configuration not stated) | -2 | 71µM* | 6% | 18µM* | -11% | 11%
COc1ccccc1OCCC(=O)OCC(=O)c1c(N)n(C)c(=O)n(C)c1=O | -2 | 6% | -7% | u | -3% | 2%
O=C(NCCC1=CCCCC1)C(=O)NCC1OCCCN1S(=O)(=O)c1cc(F)ccc1F (configuration not stated) | 1 | 16% | 7% | -17% | -1% | -13%
Cc1ccccc1NC(=O)CN(C)S(=O)(=O)c1cccs1 | 0 | -12% | x | x | x | x
Cc1ccc(S(=O)(=O)CCC(=O)OC(C)C(=O)c2c(C)[nH]c3ccccc23)cc1 (configuration not stated) | 0 | -1% | 7% | -3% | 11% | -1%
CO[C@@H]1COC(=O)C/C=C\[C@H](C)COC(=O)[C@H](Cc2ccccc2)NC(=O)C/C=C\[C@H]1C | 3 | 7% | x | -6%[13.5 µM] | x | x
NC1=Nc2cccc3cccc1c23 | -25 | 9% | 20µM* | 3% | u | -38%
CC(C)N=C1NN=C(c2ccc(F)cc2)CS1 | -2 | 56µM* | -3% | u | -14% | 23%
CCCN1CCN(CCCNC(=O)c2ccc(CS(=O)c3ccc(OC)cc3)o2)CC1 (configuration not stated) | x | 16% | x | x | x | x
COc1ccc(/C(C)=N/NC(=O)CNC(=O)CCc2ccccc2)c(OC)c1 | 3 | 8% | -2% | x | 2% | 15%
COc1ccc(CCN2C(=S)N(C)C(=O)C2CC(=O)Nc2ccc(F)cc2)cc1 (configuration not stated) | 1 | -3% | 0% | 1.3µM* | -11% | 34%
CC1(C)CC(=O)C(CC2=C(O)CC(C)(C)CC2=O)=C(O)C1 | -3 | u | -32% | 8.9µM* | -5% | -4%[46.1 µM]
Cc1ccc(OC(=O)c2ccc([N+](=O)[O-])cc2Cl)cn1 | 1 | 9% | x | x | x | x
C=CCOC(/C=C/c1ccccc1)C[Si](C)(C)C (configuration not stated) | 3 | -2% | x | x | x | x
COc1ccc(/C=C(\C#N)C(=O)OC2CCOC2=O)cc1 (configuration not stated) | 0 | 11% | 69% | 18µM* | u | -3%
O=C(Nc1ccc(N2CCOCC2)cc1)c1ccc(S(=O)(=O)N2CCCCC2)cc1 | 1 | 2% | x | 0.11µM* | -9% | -4%[46.1 µM]
CN1CCN(C(=S)NC(=O)c2ccco2)CC1 | 0 | 56µM* | 3% | -16% | 21% | -2%
O=C(C1=C[C@@H](c2ccccc2)C[C@@H](OCc2ccc(CO)cc2)O1)N1CCN(Cc2ccc3c(c2)OCO3)CC1 | -1 | 9% | -3% | 6% | -6% | u
COc1ccc(/C=N/NC(=O)CCn2cnc(-c3ccccc3)c2-c2ccccc2)cc1OC | 4 | 0% | 7% | 28µM* | -7% | 8%
Cc1c(O)ccc(/C=N/Nc2nc(-c3cccnc3)nc3ccccc23)c1O | -1 | u | 19% | -9% | u | u
C=CCn1c(NC(=O)c2ccccc2)nc2ccccc21 | 0 | 0% | x | x | x | x
CCN(CC)C(=O)COCc1cc(-c2ccc3c(c2)OCO3)on1 | 0 | 11% | x | x | x | x
COc1ccc(C(=O)/C=C\N2CCOCC2)cc1 | 1 | 1% | -16% | 8.9µM* | -2% | -7%[46.1 µM]
O=c1c2ccccc2n2c(=S)[nH]nc2n1-c1ccccc1 | 5 | 45µM* | x | x | x | x
O=C(Cc1cccs1)N/N=C/c1ccccn1 | 1 | u | -2% | x | 4% | -12%
